# Source: PubChem (National Center for Advancing Translational Sciences (NCATS))
# This excerpt belongs to a sample that is enriched for hits.
# Pf Dd2 growth = Plasmodium falciparum Dd2 growth inhibition. P. falciparum Dd2 growth, SYBR Green, 72 h. Potency, µM (series often up to 28.9 µM), hits mostly inhibitors. hit rate 4.3% among 120,000. AID 1347417; active = well fitted inhibition curve with a large enough effect; also: nearly all actives have a fitted effect of over 65% in size
#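 Readout: SYBR Green fluorescence, 485 nm excitation, 535 nm emission, after ~16 h lysis at 37C. Before that, Dd2-infected red cells (2.5% hematocrit) grew 72 h with compound, 29 uM top final concentration.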
# Numbers stand for hits; i = inactive; ! = not active in a repeat; [ ] = dose if it differs, or a comment.
SMILES,Pf Dd2 growth
CC(C)CC(=O)Nc1ccc2nc(SCC(=O)N3CCCC3)sc2c1,i
CCN1CC(NC(=O)c2cccc(S(=O)(=O)N(C)CCO)c2)CC1=O (stereo not given),i
CN1CCCC2(CCN(C(=O)Cc3c[nH]c(=O)n(C)c3=O)C2)C1=O (stereo not given),i
O=C(Cc1ccccc1Cl)NC1CCN(c2cc(C(F)(F)F)ncn2)CC1,i
O=C(O)c1ccc(-c2ccc(C(F)(F)F)cc2)cc1,i
CCCS(=O)(=O)N1CCN(C2CCN(CCOC)C2=O)CC1 (stereo not given),i
COc1ccccc1C(=O)N1CCC(N2CCCOC2=O)CC1,i
CC1CCN(C(=O)Cn2c(=O)n(CC3CCC(C(=O)NC(C)C)CC3)c(=O)c3sccc32)CC1 (stereo not given),i
O=C(c1ccc(F)cc1)N1CCN(c2nnc3ccccn23)CC1,i
CN1CCN(C(CNC(=O)C(=O)Nc2cccc(Cl)c2)c2ccc3c(c2)OCO3)CC1 (stereo not given),7.08µM
CC(C)CCN1CCC2(CC1)C(=NC1CCCCC1)NC(=O)N2c1cccnc1,i
CCC(C)NC(=O)C1COC2(CCCCC2)N1C(=O)c1cccc(F)c1 (stereo not given),i
CN1C[C@@H](NC(=O)NCc2ccccc2)C[C@H]1c1nc(-c2cncnc2)no1,i
CC(=O)N1CC2(Cc3ccccc31)CN(C(=O)c1ccc(Cl)nc1)C2,i
CC(C)CCN1CC(C(=O)NCc2ccncc2)C2(CCOCC2)C1 (stereo not given),i
Cc1cc2nc(CO[C@H]3CN(Cc4ccc(C(=O)O)cc4)C[C@H]3F)[nH]c2cc1C,i
COc1ccc(F)cc1CN1CCc2[nH]cnc2C1c1cccc(C#N)c1 (stereo not given),5.62µM
O=C(Cn1nc2c(cc1=O)CCCCC2)NCCN1CCOCC1,i
COc1cccc(NC(=O)N2CC[C@@H](CC(=O)O)[C@@H](CC3=NCCc4ccc(C(C)(C)C)cc43)C2)c1,i
COC(=O)CC1Oc2ccccc2-n2cc(-c3ccc(Cl)cc3)nc21 (stereo not given),3.55µM
O=S(=O)(Cc1ccccc1)NCc1cccnc1Oc1ccccc1,i
N#Cc1ccc(C(=O)N2Cc3[nH]cnc3C[C@H]2c2nc(-c3ccc4c(c3)OCO4)no2)cc1,10µM
Cc1cn2nc(C(=O)N3CCCCC3)cc2c(N(C)Cc2ccccc2)n1,7.08µM
Cc1nc(CN2C(=O)OC3(CCN(C(=O)Cc4ccc(O)cc4)CC3)C2(C)c2ccccc2)cs1 (stereo not given),i
COC(=O)c1ccccc1NC(=O)c1sc2nc(C)cc(C)c2c1NC(=O)c1ccccc1OC,i
SMILES,Pf Dd2 growth
CCCCCNC(=O)CC(c1cccc(OC)c1OC)c1c[nH]c2c(CC)cccc12 (stereo not given),i
Cc1ccc(CCNC(=O)c2ccc(Nc3nc4ccccc4n4nnnc34)cc2)cc1,i
CN(Cc1cccc2cnccc12)C(=O)c1cc(COc2ccccc2F)[nH]n1,i
Cc1cccc(CC(=O)N2C[C@@H](F)C[C@H]2C(=O)N2CCCCC2)c1,i
Cc1cccnc1C(=O)N1C[C@@H](CO)[C@H](c2nc(C3CC3)no2)C1,i
COc1ccccc1C1CNC(=O)c2nc(CCN3CCC(C)CC3)[nH]c2C1 (stereo not given),i
Cc1cc(C(=O)N2CC[C@H](NC(=O)c3snnc3C)C[C@H]2C(=O)N[C@@H](Cc2cccs2)C(N)=O)n(C)n1,i
CCCN1CCN(CCCNC(=O)c2cc3c(=O)[nH]c4ccccc4c3s2)CC1,13µM
CCCS(=O)(=O)N1CCC(N2CCCC(C(=O)N3CCOCC3)C2)CC1 (stereo not given),i
CC(C)Oc1ccc(C(=O)N2CCCN(S(C)(=O)=O)c3ccccc32)cc1,i
CCOC(=O)c1ccc(N2C(=O)c3n[nH]c(-c4ccco4)c3C2c2cccc(F)c2)cc1 (stereo not given),10µM
CCC1c2nccn2CCCN1C(=O)c1cnc(C)cn1 (stereo not given),i
CCOC(=O)c1cnc2ccc(OC(F)(F)F)cc2c1Nc1ccccc1C(=O)O,10µM
Cc1oc(-c2ccccc2Cl)nc1CN1C(=O)CN=C(c2ccccc2)c2cc(Cl)ccc21,i
Cn1nc(-c2ccc3ccccc3c2)cc1[C@H]1CN2CC[C@H]1C[C@@H]2CNS(=O)(=O)c1cccs1,12.6µM
COC(=O)c1ccc2nc(CO[C@H]3CN(Cc4cnn(C)c4)C[C@H]3F)[nH]c2c1,i
CCc1cc(=O)n(CC(=O)Nc2ccccc2OC)c(N2CCOCC2)n1,11µM
CC(=O)NC[C@H]1C[C@@H]2CCN1C[C@@H]2c1cc(-c2ccc(F)cc2)nc(C)n1,i
COc1ccc(NC(=O)CC2Nc3ccccc3NC2=O)cc1 (stereo not given),i
CC(C)N1C(=O)C2(CCCCC2)C1C(=O)NCCCN1CCN(c2ccccc2)CC1 (stereo not given),i
COc1cc(NC(=O)Cn2c(N3CCN(c4ccccc4)CC3)nc(C)cc2=O)cc(OC)c1,6.3µM
COC(=O)C1=C(C)N(Cc2ccccc2F)C(=O)CC1c1ccccc1Cl (stereo not given),i
Cn1nc(-c2ccc3ccccc3c2)cc1[C@H]1CN2CC[C@H]1C[C@@H]2COC(=O)Nc1ccccc1,i
COc1ccc(N2CCN(c3cc(C)nc4nc(-c5ccc(C)cc5)nn34)CC2)cc1,i
CCN(CC)C(=O)[C@@H](C)C1CC[C@@]2(C)CC[C@H](NC(=O)c3ccc(OC)cc3)[C@@H](C)[C@@H]2[C@H]1O (stereo not given in full),i
SMILES,Pf Dd2 growth
CCCN(CC1CCOC1)S(=O)(=O)c1ccc(C)cc1C (stereo not given),i[5.79 µM]
Cc1ccccc1NC(=O)C1=NO[C@@H]2CN(CCc3ccccc3)C[C@H]12,i
Cc1ccc2c(c1)N1C(=O)OC[C@@H]1CCN(CC1CC1)C2,i
c1cnc2nc(-c3c[nH]c4ccccc34)[nH]c2c1,i
CNC(=O)[C@@H]1C[C@@H](n2cc(C(C)(C)NC(=O)CC3CCCC3)nn2)CN1,i
CCOc1ccc(-c2cccc3c2CCNC3)cc1C(N)=O,i
Cc1ccc(-c2cccc(C=O)c2)cc1Cl,i
Cc1nn(C)c(C)c1CCC(=O)N1CCN(C(=O)N2CC3CC(C2)[C@H]2CCCC(=O)N2C3)CC1 (stereo not given in full),i
c1ccc([C@@H]2C[C@H]2c2nc(C3CCOCC3)n[nH]2)cc1,i
Cc1cc(C)c(NC(=O)C(C)n2c(=O)cc(-c3ccccc3)c3c(C)nn(C)c32)c(C)c1 (stereo not given),i
COC[C@@H]1CNC[C@H]1c1nc(C2CC2)no1,i
COC[C@H]1NC(=O)CC[C@H]1C(=O)NCCCc1ccccc1,i
CC(=O)N[C@H]1C[C@@H](Cc2cc(CN(C)c3ccccc3)on2)C1(C)C,i
O=C(Cc1cccnc1)N1[C@H]2CC[C@@H]1c1cnc(-c3ccc(F)cc3)nc1C2,i
COc1ccc2[nH]cc(CCNC(=O)CCC[C@H]3NC[C@@H]4C[C@H]3CN(Cc3ccccc3)C4)c2c1,10µM
CCNC(=O)c1cccnc1OC1CCN(C(=O)c2ccc(C)c(F)c2)C1 (stereo not given),i
COCCOC1CN(C2CCN(C(=O)c3ccc(C)nc3)CC2)C12CCCCC2 (stereo not given),i
NC(=O)CCC[C@H]1NC[C@@H]2C[C@H]1CN(Cc1ccccc1)C2,i
Cc1nn2c(c1-c1ccccc1Oc1ccccc1)N(Cc1cccc(C#N)c1)CCC2,i
O=C(COc1ccc(F)cc1)N1CCC2(CC1)NC(=O)N(c1ccccc1Cl)N2,i
Cc1ccc(S(=O)(=O)N(C)CC2CCOC2)cc1F (stereo not given),i[5.79 µM]
COc1ccccc1N1CCN(C(=O)CCc2ccccc2C)CC1=O,i
O=C1NC(=NC2CCCC2)C2(CCN(Cc3ccccc3)C2)N1c1cc(F)cc(F)c1 (stereo not given),1.4µM
